We go through 23 molecules from the supplement of paper PMC13380429.

Molecules are shown by their SMILES.

The test relates to Vero E6 infected with SARS-CoV-2. The experiment in a line: inhibition of SARS-CoV-2 cytopathic effect; higher = more antiviral protection, active = above 15. The note with it: 48 h. In general terms: Damage to the host cells serves as the signal in cytopathic effect assays.

On to `Cc1cccc(/C=C/c2ccccc2)n1`, for which the “inhibition of SARS-CoV-2 cytopathic effect” value (shortened to “inhibition”) runs as follows: (1 nM) 3.85% (inactive); (8.33 nM) -0.34% (inactive); (100 nM) -0.78% (inactive); (833.33 nM) -1.72% (inactive); (10000 nM) -2.74% (inactive).

As to `CCCNC(=O)NS(=O)(=O)c1ccc(Cl)cc1` [chlorpropamide], the “inhibition” value was 0.91% (inactive) (1 nM); 0.48% (inactive) (8.33 nM); -1.08% (inactive) (100 nM); -0.4% (inactive) (833.33 nM); -2.67% (inactive) (10000 nM).

As to `CC(OC(=O)OC1CCCCC1)OC(=O)C1=C(CSc2nnnn2CCN(C)C)CS[C@@H]2[C@H](NC(=O)Cc3csc(N)n3)C(=O)N12` (stereo not given in full) [cefotiam-cilexetil], the “inhibition” value is, setting by setting: (1 nM) -0.8% (inactive); (8.33 nM) 0.27% (inactive); (100 nM) 0.74% (inactive); (833.33 nM) 0.5% (inactive); (10000 nM) -0.94% (inactive).

Take `Nc1[nH]cnc2ncnc1-2` [adenine]: the “inhibition” value reads like this: (1 nM) 1.26% (inactive); (8.33 nM) 0.3% (inactive); (100 nM) 3.06% (inactive); (833.33 nM) 6.45% (inactive); (10000 nM) 3.2% (inactive).

As for `C[N+]1(C)CCCC(OC(=O)C(O)(c2ccccc2)c2ccccc2)C1` (stereo not given) [mepenzolate], the “inhibition” value runs as follows: (1 nM) -0.21% (inactive); (8.33 nM) -0.16% (inactive); (100 nM) -3.53% (inactive); (833.33 nM) 0.26% (inactive); (10000 nM) 0.49% (inactive).

In the case of `C=CC(=O)Nc1ccc2ncnc(Nc3ccc(OCc4cccc(F)c4)c(Cl)c3)c2c1`, the “inhibition” value (1 nM) was -1.9% (inactive); the “inhibition” value (8.33 nM) is 1.55% (inactive); the “inhibition” value (100 nM) was -0.97% (inactive); the “inhibition” value (833.33 nM) was -0.61% (inactive); the “inhibition” value (10000 nM) is -3.89% (inactive).

For `O=C(c1ccc(F)cc1)C1CCN(CCCCc2ccccc2)CC1` [4-(4-fluorobenzoyl)-1-(4-phenylbutyl)-piperidine], the “inhibition” value is -4.06% (inactive) (1 nM); -1.58% (inactive) (8.33 nM); -0.19% (inactive) (100 nM); 1.25% (inactive) (833.33 nM); -4.47% (inactive) (10000 nM).

For the molecule `Cc1[nH]cnc1-c1ccc(Cl)cc1` [lofemizole], the “inhibition” value was -0.61% (inactive) (1 nM); -0.4% (inactive) (8.33 nM); 150% (active) (100 nM); 0.04% (inactive) (833.33 nM); -0.36% (inactive) (10000 nM).

Take `Cc1c(NC(=O)c2cc3c(s2)CCCC3)cccc1-c1cn(C)c(=O)c(Nc2ccc(C3C(=O)N(C)CCN3C)cc2)n1` (stereo in doubt): the “inhibition” value by setting is: (1 nM) 2.73% (inactive); (8.33 nM) -3.85% (inactive); (100 nM) 3.38% (inactive); (833.33 nM) 3.72% (inactive); (10000 nM) 7.34% (inactive).

Regarding `N[C@@H](CC(=O)N1CCn2c(nnc2C(F)(F)F)C1)Cc1cc(F)c(F)cc1F` [sitagliptin], the “inhibition” value by setting is: (1 nM) -0.24% (inactive); (8.33 nM) 1.03% (inactive); (100 nM) 2.43% (inactive); (833.33 nM) 3.7% (inactive); (10000 nM) 1% (inactive).

As for `COC(=O)CCc1ccc(OCC(O)CNC(C)C)cc1` (stereo not given) [esmolol], the “inhibition” value was 0.17% (inactive) (1 nM); 0.64% (inactive) (8.33 nM); -0.39% (inactive) (100 nM); 0.07% (inactive) (833.33 nM); -0.39% (inactive) (10000 nM).

In the case of `C[C@H](CCC(=O)O)[C@H]1CC[C@H]2[C@@H]3C(=O)C[C@@H]4CC(=O)CC[C@]4(C)[C@H]3CC(=O)[C@]12C` [dehydrocholate-acid], the “inhibition” value is, setting by setting: (1 nM) -5.5% (inactive); (8.33 nM) -4.18% (inactive); (100 nM) -2.25% (inactive); (833.33 nM) -2.84% (inactive); (10000 nM) -7.01% (inactive).

Regarding `OC(c1ccccc1)(c1ccccc1)C12CC[N+](CCOCc3ccccc3)(CC1)CC2` [umeclidinium], the “inhibition” value is, setting by setting: (1 nM) -0.48% (inactive); (8.33 nM) 1.77% (inactive); (100 nM) 0.73% (inactive); (833.33 nM) 1.46% (inactive); (10000 nM) 1.64% (inactive).

As for `C=C[C@@]1(C)CC(=O)[C@]2(O)[C@@]3(C)[C@@H](O)CCC(C)(C)[C@@H]3[C@H](OC(=O)CCN(C)C)[C@H](OC(C)=O)[C@@]2(C)O1` [colforsin-daproate], the “inhibition” value reads like this: (1 nM) 0.4% (inactive); (8.33 nM) -2.13% (inactive); (100 nM) -3.35% (inactive); (833.33 nM) 3.07% (inactive); (10000 nM) 29.6% (active).

Regarding `CC[C@H](/C=C/[C@@H](C)[C@H]1CC[C@H]2[C@@H]3CC=C4C[C@@H](O)CC[C@]4(C)[C@H]3CC[C@]12C)C(C)C` [Stigmasterol (Stigmasterin)], the “inhibition” value (1 nM) is 0.05% (inactive); the “inhibition” value (8.33 nM) was -0.75% (inactive); the “inhibition” value (100 nM) is 0.44% (inactive); the “inhibition” value (833.33 nM) is 0.29% (inactive); the “inhibition” value (10000 nM) was -0.01% (inactive).

`CCCN1CCCC(c2cccc(O)c2)C1` (stereo in doubt) [preclamol]: the “inhibition” value reads like this: (1 nM) -0.2% (inactive); (8.33 nM) -0.3% (inactive); (100 nM) 0.42% (inactive); (833.33 nM) 1.02% (inactive); (10000 nM) -1.58% (inactive).

`Cc1nc(NC(=O)N2CCC[C@H]2C(N)=O)sc1-c1ccnc(C(C)(C)C(F)(F)F)c1` [alpelisib]: the “inhibition” value (1 nM) was 2.4% (inactive); the “inhibition” value (8.33 nM) was 0.48% (inactive); the “inhibition” value (100 nM) was 0.01% (inactive); the “inhibition” value (833.33 nM) is -1.87% (inactive); the “inhibition” value (10000 nM) is 0.02% (inactive).

Turning to `COC(=O)C1=C(C)NC(C)=C(C(=O)OC/C=C/c2ccccc2)C1c1cccc([N+](=O)[O-])c1` (stereo not given) [pranidipine], the “inhibition” value runs as follows: (1 nM) 1.87% (inactive); (8.33 nM) 0.47% (inactive); (100 nM) -0.57% (inactive); (833.33 nM) 1.4% (inactive); (10000 nM) 8.67% (inactive).

On to `Nc1nc2c(ccc3ccccc32)s1`, for which the “inhibition” value was -0.98% (inactive) (1 nM); -0.18% (inactive) (8.33 nM); -1.85% (inactive) (100 nM); -0.09% (inactive) (833.33 nM); -1.09% (inactive) (10000 nM).

`O=C(Cn1ccnc1[N+](=O)[O-])NCCO` [etanidazole]: the “inhibition” value runs as follows: (1 nM) 0.32% (inactive); (8.33 nM) 0.33% (inactive); (100 nM) 4.88% (inactive); (833.33 nM) -1.27% (inactive); (10000 nM) -0.88% (inactive).

In the case of `CCN(CC)CCOC(=O)C1(c2ccc([N+](=O)[O-])cc2)CCCC1` [nitrocaramiphen], the “inhibition” value is -3.06% (inactive) (1 nM); 1.17% (inactive) (8.33 nM); 1.69% (inactive) (100 nM); -0.19% (inactive) (833.33 nM); -0.92% (inactive) (10000 nM).

Consider `CC[N+](CC)(CC)CCC(O)(c1ccccc1)C1CCCCC1` (stereo not given) [tridihexethyl], for which the “inhibition” value is, setting by setting: (1 nM) -1.22% (inactive); (8.33 nM) -1.31% (inactive); (100 nM) -0.23% (inactive); (833.33 nM) -1.37% (inactive); (10000 nM) -1.87% (inactive).

Turning to `Oc1ccc(-c2c(-c3ccccc3)nn3c(C(F)(F)F)cc(C(F)(F)F)nc23)cc1`, the “inhibition” value reads like this: (1 nM) 0.08% (inactive); (8.33 nM) 0.21% (inactive); (100 nM) -0.05% (inactive); (833.33 nM) -1.7% (inactive); (10000 nM) 11.9% (inactive).
